According to the supplement of paper PMC4723716:
± gives the uncertainty stated by the source. In all, about 9,900 compounds were measured (“viability index relative to DMSO control”: median about 1, lowest 2% from about 0.85 on). The list comes from a sample in which the lowest values are over-represented; it also holds similar structures and randomly drawn compounds.

Tested on: Plasmodium falciparum NF54 stage V gametocytes
Assay: viability index relative to DMSO control (fraction); higher = less gametocyte killing
Settings: 2.5 µM, incubation time: 72 h
Method in brief: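 P. falciparum NF54 stage V gametocytes (serum-free medium, 0.75% gametocytemia, 1.25% hematocrit) were exposed to compound at 2.5 µM for 72 hr at 37°C under low oxygen, then stained with MitoTracker Red CMXRos and saponin for one to two hours. Red particles of 20–70 µm2 in one field per well were counted, and the viability index is that count scaled to the plate mean of solvent-only wells.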

[1] = library set: Broad Institute DOS
[2] = library set: Broad Institute Blood Stage

| Compound | viability index [1] | viability index [2] |
| --- | --- | --- |
| C[C@H]1CN([C@@H](C)CO)C(=O)c2cc(C#Cc3ccccc3)cnc2O[C@@H]1CN(C)C(=O)c1ccccc1 | 0.919 ± 0.071 |  |
| O=C(C1CCOCC1)N1CC(=O)N2[C@H](C1)[C@H](c1ccc(C#CCc3ccccc3)cc1)[C@@H]2CO | 1.09 ± 0.14 |  |
| CC(C)NC(=O)N1[C@H](C#N)[C@H](c2ccc(C#CC3CCCCC3)cc2)[C@@H]1CO |  | 0.822 ± 0.041 |
| C[C@@H]1CN([C@@H](C)CO)S(=O)(=O)c2ccc(C#Cc3cccc(F)c3)cc2O[C@@H]1CN(C)S(=O)(=O)c1cn(C)cn1 | 0.9512 ± 0.0018 |  |
| COc1cccc(S(=O)(=O)N2CCCCN3[C@H](CO)[C@@H](c4ccc(C#CCC(C)C)cc4)[C@@H]3C2)c1 | 0.941 ± 0.042 |  |
| COc1cccc(-c2ccc([C@H]3[C@H]4CNC[C@@H]3N4CC3CCCCC3)cc2)c1 | 0.963 ± 0.029 |  |
| CO[C@@H](CN(C)C(=O)c1cc(Cl)cc(Cl)c1)[C@@H](C)CN(C(=O)Nc1ccc(F)cc1)[C@@H](C)CO | 1.04 ± 0.018 |  |
| COCC#Cc1ccc([C@@H]2[C@@H](CO)N3CCCCN(Cc4cccnc4)C[C@@H]23)cc1 | 1.06 ± 0.14 |  |
| CCCNC(=O)N1C[C@]2(CCN(CC2)C(=O)Nc2cccc(F)c2)c2c([C@H]1CO)n(C)c1cc(OC)ccc21 | 0.991 ± 0.079 |  |
| Cc1ccc(S(=O)(=O)N2CC[C@@H]3[C@H]2c2cc(-c4cccc(C(=O)N(C)C)c4)ccc2N[C@@H]3CO)cc1 | 0.885 ± 0.055 |  |
| COc1ccc(S(=O)(=O)Nc2ccc3c(c2)C(=O)N([C@H](C)CO)C[C@@H](C)[C@H](CN(C)S(=O)(=O)c2ccc(Cl)cc2)OCCCC[C@@H](C)O3)cc1 | 0.887 ± 0.072 |  |
| CCCN(C)C[C@@H]1Oc2ncc(-c3cccc(OC)c3)cc2C(=O)N([C@H](C)CO)C[C@@H]1C | 0.691 ± 0.3 |  |
| C[C@H](CO)N1C[C@H](C)[C@H](CN(C)C(=O)Nc2ccccc2C(F)(F)F)OCc2cnnn2CCCC1=O | 1.03 ± 0.014 |  |
| CCCC#Cc1cnc2c(c1)C(=O)N([C@H](C)CO)C[C@H](C)[C@H](CN(C)C(=O)Nc1cc(F)ccc1F)O2 | 1.02 ± 0.081 |  |
| Cc1ccc(S(=O)(=O)Nc2cccc3c2O[C@H](CN(C)C(=O)Nc2ccc(C(F)(F)F)cc2)[C@@H](C)CN([C@H](C)CO)C3=O)cc1 | 1.02 ± 0.029 |  |
| CC(=O)N1CC2(C1)[C@@H](c1ccc(-c3ccc(F)cc3)cc1)[C@@H](CO)N2CC1CC1 | 1.08 ± 0.023 |  |
| C[C@@H]1CN([C@H](C)CO)C(=O)c2cc(C#Cc3ccccc3)cnc2O[C@@H]1CN(C)C(=O)c1ccccc1 | 0.966 ± 0.057 |  |
| O=C(c1cnccn1)N1C[C@@H]2N[C@H](C1)[C@@H]2c1ccc(/C=C/c2ccccc2)cc1 | 1.05 ± 0.026 |  |
| COC(=O)C[C@@H]1CC[C@H]2[C@@H](COc3ccc(NS(=O)(=O)c4ccc(C)cc4)cc3C(=O)N2C)O1 | 1.07 ± 0.083 |  |
| CN1[C@@H]2CN(C(=O)C3CCCCC3)c3ccccc3[C@@H]2[C@@H]1CO | 1.06 ± 0.063 |  |
| C[C@@H]1CN([C@@H](C)CO)C(=O)c2cccc(NC(=O)Nc3ccccc3)c2O[C@@H]1CN(C)C(=O)Nc1ccccc1 |  | 0.703 ± 0.052 |

| Compound | viability index [1] | viability index [2] |
| --- | --- | --- |
| CCS(=O)(=O)N(C)C[C@@H]1N[C@H](CO)[C@@H]1c1ccc(-c2ccccc2F)cc1 | 1.05 ± 0.031 |  |
| OC[C@@H]1[C@@H](c2ccc(C#Cc3ccccc3F)cc2)[C@H]2CN(CC3CCOCC3)CCCCN12 | 0.852 ± 0.021 |  |
| O=C(Nc1ccccc1)N1CC(=O)N2[C@H](CO)[C@@H](c3ccc(C#CC4CCCCC4)cc3)[C@@H]2C1 | 1.04 ± 0.086 |  |
| O=C(C1CCC1)N1C[C@@H]2N[C@H](C1)[C@@H]2c1ccc(/C=C/c2ccccc2)cc1 | 0.799 ± 0.019 |  |
| COc1ccccc1-c1ccc2c(c1)[C@@H]1[C@@H](CCN1C(=O)C1CCC1)[C@H](CO)N2 | 0.655 ± 0.025 |  |
| COc1cccc(-c2ccc3c(c2)[C@@H]2[C@@H](CCN2S(=O)(=O)c2cn(C)cn2)[C@@H](CO)N3)c1 | 0.97 ± 0.14 |  |
| COc1cccc(C#Cc2ccc([C@@H]3[C@@H](CO)N4C(=O)CN(C(=O)Cc5cccnc5)C[C@H]34)cc2)c1 | 1.01 ± 0.084 |  |
| N#Cc1cccc(-c2ccc3c(c2)[C@@H]2[C@@H](CCN2S(=O)(=O)c2ccc(F)cc2)[C@H](CO)N3)c1 | 0.844 ± 0.062 |  |
| O=C(C[C@@H]1C=C[C@H](NC(=O)Nc2ccccc2F)[C@@H](CO)O1)NCc1ccc(-c2ccccc2)cc1 | 1.11 ± 0.14 |  |
| C[C@@H]1CN([C@H](C)CO)C(=O)c2c(c3ccccc3n2C)-c2ccccc2CO[C@H]1CN(C)C(=O)[C@@H](Cc1ccccc1)N(C)C | 1.14 ± 0.11 |  |
| C[C@@H]1CN([C@@H](C)CO)C(=O)c2cccc(NC(=O)c3nc4ccccc4s3)c2O[C@H]1CN(C)C(=O)Nc1ccc(C(F)(F)F)cc1 |  | 0.811 ± 0.058 |
| O=C(Nc1ccccc1F)N1CCCCN2[C@@H](CO)[C@@H](c3ccc(/C=C/c4ccccc4)cc3)[C@@H]2C1 | 0.8892 ± 0.0057 |  |
| O=C(c1ccc2c(c1)OCO2)N1C[C@@H]2N[C@H](C1)[C@H]2c1ccc(/C=C/c2ccccc2)cc1 | 1.05 ± 0.017 |  |
| Cc1noc(C)c1NC(=O)N(C)C[C@@H]1OCc2ccccc2-c2c(n(C)c3ccccc23)C(=O)N([C@@H](C)CO)C[C@H]1C | 1.02 ± 0.1 |  |
| CC(C)C#Cc1ccc([C@@H]2[C@@H](CO)N3C(=O)CN(C(=O)Cc4ccccc4)C[C@@H]23)cc1 | 1.07 ± 0.047 |  |
| O=C(C[C@H]1CC[C@H]2[C@@H](COC[C@@H](O)CN2Cc2ccc(C(F)(F)F)cc2)O1)N1CCc2ccccc2C1 | 0.968 ± 0.024 |  |
| COc1ccccc1S(=O)(=O)N1[C@@H]2CNC[C@H]1[C@@H]2c1ccc(-c2ccncc2)cc1 | 1.06 ± 0.032 |  |
| COc1ccc2c3c([C@@H](CO)N(C[C@]33CN(C3)C(=O)Nc3cccc(F)c3)C(=O)C3CCOCC3)n(C)c2c1 | 1.06 ± 0.05 |  |
| C[C@@H]1CCn2nncc2COC[C@H]2CCCN2C1=O | 1.04 ± 0.058 |  |
| C/C=C/c1ccc2c(c1)O[C@H](CN(C)C(=O)Nc1ccc(OC)cc1)[C@H](C)CN([C@@H](C)CO)S2(=O)=O | 0.988 ± 0.013 |  |
| CC(=O)N1C[C@@H]2N[C@H](C1)[C@H]2c1ccc(-c2ccccc2)cc1 | 1.11 ± 0.016 |  |
